TRHR ag = qHTS for Small Molecule Agonists and Allosteric Enhancers of Human TRH Receptor: Primary Screen for Agonists; Thyrotropin-releasing hormone receptor (Homo sapiens), P34981; TRHR cells, calcium flux fluo-8, FDSS agonist mode; activation, % at 2 µM; 360,000 compounds, 0.18% hits
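Read-out: compound-evoked intracellular calcium rise in TRHR cells, fluo-8 dye, kinetic FDSS fluorescence at 1 s/cycle following a 10-cycle baseline. Cells cultured overnight before dye loading (30 min–1.5 h, RT).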
D1 antagonist = Antagonist of Human D 1 Dopamine Receptor: qHTS | D(1A) dopamine receptor (Homo sapiens), P21728 | activity change, negative = inhibition, % at 10 µM | 360,000 compounds, 3.2% hits | HEK293 TREx D1 cells, calcium flux, dopamine EC80; hits give low values | AID 504652, 2011; in the data active = activity change below about -30%
Target sequence (P21728 whole entry, looked up): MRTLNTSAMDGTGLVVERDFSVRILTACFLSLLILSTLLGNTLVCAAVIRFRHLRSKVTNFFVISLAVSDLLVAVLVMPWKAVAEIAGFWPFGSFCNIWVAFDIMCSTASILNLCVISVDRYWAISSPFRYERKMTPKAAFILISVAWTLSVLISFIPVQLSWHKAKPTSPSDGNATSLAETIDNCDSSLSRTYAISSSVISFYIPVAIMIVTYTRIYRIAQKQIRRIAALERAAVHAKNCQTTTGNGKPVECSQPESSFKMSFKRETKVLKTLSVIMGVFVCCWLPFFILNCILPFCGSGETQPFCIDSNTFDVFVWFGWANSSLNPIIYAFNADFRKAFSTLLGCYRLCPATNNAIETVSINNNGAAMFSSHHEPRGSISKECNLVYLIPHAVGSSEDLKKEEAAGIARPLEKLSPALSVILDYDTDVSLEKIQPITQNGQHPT
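Compound effects on dopamine-evoked calcium signalling were measured in tetracycline-induced HEK293 Trex D1 cells. Dopamine at EC80 followed a 180 s compound pre-read, and fluorescence was tracked kinetically for 180 s more.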
D1 potentiator = Potentiators of Human D1 Dopamine Receptor: qHTS. 360,000 compounds, 0.036% hits. HEK293 TREx D1 cells, calcium flux, dopamine EC20 potentiation. D(1A) dopamine receptor (Homo sapiens), P21728. potentiation, % at 10 µM; in the data active = potentiation above about 30%
TRHR enhancer = qHTS for Small Molecule Agonists and Allosteric Enhancers of Human TRH Receptor: Primary Screen for Enhancers; Thyrotropin-releasing hormone receptor (Homo sapiens), P34981; TRHR cells, fluo-8 calcium fluorescence, EC20 TRH enhancement; enhancement, % at 2 µM; 360,000 compounds, 0.66% hits; in the data active = enhancement above about 30%
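TRHR-expressing cells loaded with fluo-8 calcium dye were read kinetically (ex 480/em 530) during compound addition, then stimulated with an EC20 of TRH (10 nM final). Enhancement of the Gq-mediated intracellular calcium response was scored.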
D1 agonist = Allosteric Agonists of the Human D1 Dopamine Receptor: qHTS | D(1A) dopamine receptor (Homo sapiens), P21728 | HEK293 T-REx D1 cells, calcium flux, agonist mode | activation, % at 2 µM | 360,000 compounds, 1% hits | AID 504660, 2011
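Tetracycline-induced HEK293 TREx D1 cells, force-coupled to calcium signalling, were dye-loaded with a no-wash calcium kit. Compound was pin-added after a 10 s baseline. Fluorescence was read kinetically at 1 cycle/s for 180 s, with calcium rises flagged as agonism.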
Of the large screens only hits and unclear results are named; the others gave an inactive call; ! = not confirmed by another sample. A selection: hits, their analogues and other compounds. The true share with any hit is near 4.7%. Cut-off read from the data, not from the text of the source, unless noted: active = activation above about 30%; inactive = the rest.

Cc1ccc(C)c(Nc2nn3c(=O)c4ccc(C(=O)N(C)Cc5ccccc5)cc4nc3s2)c1	none
COc1cc(/C=N/NC(N)=O)ccc1OC(=O)c1ccco1	D1 antagonist -35
COc1ccc(CNc2nc(-c3ccc(OC)c(OC)c3)cc(C(F)(F)F)n2)cc1	none
O=C(COC(=O)CNS(=O)(=O)c1ccc(Br)cc1Cl)NCCc1ccccc1	D1 antagonist -34
CCOc1ccc(CCNC(=O)COC(=O)c2ccc(C)c([N+](=O)[O-])c2)cc1OCC	D1 antagonist -46.9
CC(=O)c1cccc(NC(=O)COC(=O)[C@@H](NC(=O)OCc2ccccc2)C(C)C)c1	D1 antagonist -95
Fc1ccc(-n2cc(-c3ccccc3)c3c(NN4CCOCC4)ncnc32)cc1	D1 antagonist -33
Cc1cc(NC(=O)c2c(Cl)cccc2Cl)no1	TRHR enhancer 30
COc1ccc(-n2c(=O)c3c4c(sc3n(Cc3ccc(F)cc3)c2=O)CCCC4)c(OC)c1	none
COc1cc(Br)ccc1C1C(C(=O)Nc2ccc(C)cc2C)=C(C)Nc2nnnn21 (configuration not stated)	none
Cn1c(C(=O)NCc2ccccc2F)cc2cc(S(=O)(=O)N3CCCCC3)ccc21	none
O=C(Cn1c(=O)oc2cc(S(=O)(=O)N3CCCC3)ccc21)NCc1ccc(F)cc1	none
Cc1nc(SCCC(=O)O)c2ccccc2n1	none
CNCC[C@H](Oc1cccc2ccccc12)c1cccs1	D1 agonist 61
CCOC(=O)c1cnc(Nc2nc3ccccc3o2)nc1CN1CCN(C)CC1	D1 antagonist -56
CCC(=O)NC1(C(F)(F)F)C(=O)Nc2c1c(=O)n(C)c(=O)n2C (configuration not stated)	D1 antagonist -60
CCCCn1cc(S(=O)(=O)c2ccc(CC)cc2)c(=O)c2cc(F)c(N3CCCC(C)C3)cc21 (configuration not stated)	TRHR enhancer 39
CN(CC1CCCN(CCc2ccccc2F)C1)C(=O)c1ccoc1 (configuration not stated)	none
Cc1cc(C)n(C(C)CC(=O)Nc2ccc(C)c(F)c2)n1 (configuration not stated)	none
Cc1ccsc1/C=N/NC(=O)CNC(=O)c1ccccc1	D1 antagonist -47
COc1ccc(C(=O)n2nc(-c3ccco3)nc2N)cc1OC	none
CCc1nnc(NC(=O)CSc2nnc(CNc3cccc(C)c3)n2-c2ccccc2)s1	D1 antagonist -31
C=CCn1c(=N)n(CC(=O)c2ccc(OC)cc2)c2ccccc21	none
O=C(NCCN1CCN(c2ccccc2F)CC1)C1CCCN(S(=O)(=O)c2cnc[nH]2)C1 (configuration not stated)	D1 antagonist -45.3 (no result: D1 potentiator)
Cc1cc(=O)oc2cc(NC(=O)C(C)N3C(=O)C4CCCCC4C3=O)ccc12 (configuration not stated)	D1 antagonist -43
C#CCOCCOCCOCCNc1nc(N2CCN(C(=O)CCCCCCCCCCNC(=O)[C@H](CCCCN)n3cc(C)nn3)CC2)nc(N2CCN(C(=O)CCCCCCCCCCNC(=O)[C@@H]([C@H](C)CC)n3cc(CCCCCN)nn3)CC2)n1	D1 potentiator 39.5
COC(=O)c1cc(OC)c(OC)c(OC)c1NC(=O)c1cc(=O)n(C)c(=O)n1C	none
CCCCN(CCCC)CCNC(=O)Cn1nc(CC)n2c(cc3sc(C)cc32)c1=O	none
CCCN(CCC)CCNC(=O)C1CCN(c2nc3ccc(CC)cc3s2)CC1	D1 antagonist -30, D1 agonist 90
COc1ccc(NC(=O)CC2Oc3ccccc3NC2=O)cc1 (configuration not stated)	D1 antagonist -40
CC(=O)c1cccc(NS(=O)(=O)c2c(C)noc2C)c1	none
COc1ccc(-c2onc(C)c2C)cc1S(=O)(=O)NCc1ccc(C)o1	none
Cn1c(=O)oc2cc(S(=O)(=O)N3CCC(C(=O)NCC4COc5ccccc5O4)CC3)ccc21 (configuration not stated)	D1 antagonist -35
CCC(=O)OCc1cnc(C)c2oc(=O)c(C(=O)Nc3ccc(CC)cc3)cc12	none
O=C(CSc1nccn1-c1cccc(Cl)c1)Nc1ccc2c(c1)OCO2	none
CCCCC(CC)COC(=O)CCCCC(=O)OCC(CC)CCCC (configuration not stated)	none (no result: D1 antagonist)
CCc1nc2nc(C)c(NS(=O)(=O)c3ccc(C(C)(C)C)cc3)c(=O)n2[nH]1	D1 antagonist -72.3
